p53null 39C kill = p53 null cell cytotoxicity, nonpermissive temperature; H1299 p53-null (neo) cells, 39C, ATPlite viability, 24 h; Potency, µM (highest dose often 46.1 µM), without a hit: at the highest dose activity, negative = cell killing, actives largely listed as cytotoxic; 0.97% of 55,000 active; AID 904;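 note: potency is the fitted concentration of half-maximal effect; 0% = DMSO only and -100% = full killing by 100 µM tamoxifen; nearly all actives have a fitted effect of over 50% in size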
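Luminescent ATP signal reported cell survival after H1299 lines (neo, p53 null; or p53 A138V) received up to 46 uM compound and 24 hr incubation at 39C.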
pS6 MEF inh = inhibitors of mTORC1 signaling in Tsc2-/- p53-/- MEF cells | Tsc2-/- p53-/- MEF, phospho-rpS6 immunofluorescence/PI, 24 h | Potency, µM (series often up to 38.3 µM), inactives show at the top dose activity change, negative = inhibition, most hits filed as inhibitors | 0.78% of 44,000 active | AID 493208;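 note: potency is the fitted concentration of half-maximal effect; plate controls were DMSO for no effect and rapamycin for full effect; nearly all actives have a fitted effect of over 50% in size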
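Read-out: phospho-S6 Alexa-488 intensity over PI intensity per well, scored as % active cells using thresholds from rapamycin (7.5 nM) and DMSO controls. Tsc2-/-, p53-/- MEFs exposed to compound for 24 h; PI cell count recorded as viability.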
S16 F2sN tox = cytotoxicity in S16 Pmp22-F2sN Schwann cells | Potency, µM (series often up to 57.5 µM), for the others: at the highest dose activity change, negative = cytotoxicity, usual class: cytotoxic | 0.48% of 43,000 active | AID 1508642 | S16 Pmp22-F2sN Schwann cells viability, CellTiter-Glo, 24 h; note: potency is the fitted concentration of half-maximal effect; % is set by controls: 0 for no effect and ±100 for the full control effect; nearly all actives have a fitted effect of over 65% in size
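Luminescence from CellTiter-Glo, read by CCD camera after a 15 min room-temperature incubation, served as the viability signal. Reporter Schwann cells (S16 Pmp22-F2sN) had been treated with pin-transferred compounds for 24 h at 37C.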
PMP22 txn = modulates PMP22 transcription in S16 Schwann cells | S16 Pmp22-F2sN Schwann cells, FLuc/NLuc coincidence luminescence, 24 h | Potency, µM (series often up to 57.5 µM), for inactives: at the top dose activity change, negative = inhibition, hits mostly inhibitors | 2% of 43,000 active | AID 1508649; active = clear falling dose curves in both reporters; inconclusive = both reporters move, but less clearly or upward; inactive = either reporter flat; the % is the NLuc reporter signal; note: potency is the fitted concentration of half-maximal effect; % is set by controls: 0 for no effect and ±100 for the full control effect
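S16 Schwann cells carrying FLuc/NLuc coincidence reporter in the Pmp22 3' UTR treated with compound 24 h at 37C; FLuc then NLuc luminescence read sequentially by dual-luciferase reagents.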
p53null 32C tox = p53 null cell cytotoxicity, permissive temperature | H1299-neo p53 null cells, ATP luminescence, 24 h, 32C | Potency, µM (doses to about 46.1 µM), for inactives: at the highest dose activity change, negative = cytotoxicity, most hits filed as cytotoxic | 0.62% of 55,000 active;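 note: potency is the fitted concentration of half-maximal effect; 0% = DMSO only and -100% = full killing by 100 µM tamoxifen; nearly all actives have a fitted effect of over 55% in size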
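Overnight 37C seeding (600 cells/well) of H1299-neo preceded a 24 hr, 32C exposure to compounds up to 46 uM. ATP levels, read by luminescence after 20 min at RT, indicated surviving cells.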
OvCa metastasis = inhibitors of ovarian cancer cell adhesion and invasion in omental model; 0.1% of 46,000 active; AID 1963576; SKOV3ip1-GFP adhesion/invasion on 3D omental model, fluorescence; Potency, µM (series often up to 45.8 µM), inactives show at the top dose activity change, negative = inhibition, most hits filed as inhibitors;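 note: potency is the fitted concentration of half-maximal effect; plate controls were DMSO wells for no effect and tomatine positive control wells for full effect; nearly all actives have a fitted effect of over 65% in size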
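qHTS, 4-pt dose (0.36-46 umol/L); SKOV3ip1-GFP, 1,200 cells/well, no FBS; primary omental fibroblast/mesothelial co-culture 48 h pre-grown; 2 h RT + 16 h 37 C; PBS wash, 4% PFA; GFP count 488/509 nm.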
NLuc sat counter = counter-screen for PMP22 expression modulators: NanoLuc inhibition, saturating substrate; 4% of 690 active; AID 1508638; shares compounds with PMP22 txn; Secreted NLuc enzyme (filtered S16 cell medium), Nano-Glo luminescence; Potency, µM (top dose mostly 57.5 µM), for inactives: top-dose activity change, negative = inhibition, hits mostly inhibitors; note: potency is the fitted concentration of half-maximal effect; % is set by controls: 0 for no effect and ±100 for the full control effect
NLuc Km counter = NanoLuc inhibition at Km substrate, PMP22 artifact check. shares compounds with PMP22 txn. secreted NLuc enzyme, coelenterazine luminescence, Km conditions. Potency, µM (titrated, usually from 57.5 µM), for inactives: at the top dose activity change, negative = inhibition, actives largely listed as inhibitors. 5% of 690 active. AID 1508639; note: potency is the fitted concentration of half-maximal effect; % is set by controls: 0 for no effect and ±100 for the full control effect
FLuc counter = counter-screen for PMP22 expression modulators: firefly luciferase inhibition; shares compounds with PMP22 txn; purified P. pyralis FLuc, luminescence, 10 min; Potency, µM (titrated, usually from 57.5 µM), for the others: at the highest dose activity, negative = inhibition, actives largely listed as inhibitors; 690 tested, under 10 active; AID 1508640; note: % of control where 0% means no effect
Target sequence (P08659 whole entry, looked up): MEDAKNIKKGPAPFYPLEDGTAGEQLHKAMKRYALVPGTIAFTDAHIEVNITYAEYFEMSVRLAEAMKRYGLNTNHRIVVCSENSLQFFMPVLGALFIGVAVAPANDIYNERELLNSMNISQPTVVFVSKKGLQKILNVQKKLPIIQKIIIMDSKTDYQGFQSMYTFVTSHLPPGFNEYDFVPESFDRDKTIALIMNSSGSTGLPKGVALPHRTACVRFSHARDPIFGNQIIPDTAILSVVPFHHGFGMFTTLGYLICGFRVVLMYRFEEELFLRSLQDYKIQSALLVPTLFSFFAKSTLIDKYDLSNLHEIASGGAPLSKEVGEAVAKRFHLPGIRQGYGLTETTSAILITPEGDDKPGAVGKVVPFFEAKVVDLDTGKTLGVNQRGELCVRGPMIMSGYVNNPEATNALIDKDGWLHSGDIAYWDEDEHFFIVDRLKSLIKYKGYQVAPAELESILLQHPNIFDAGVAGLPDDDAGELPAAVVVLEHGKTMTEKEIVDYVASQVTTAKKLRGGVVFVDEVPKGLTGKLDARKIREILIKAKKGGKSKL
S16 viab conf = confirmation of cytotoxicity in S16 Pmp22-F2sN Schwann cells (luciferase reporters placed in the Pmp22 gene). shares compounds with PMP22 txn. S16 Schwann cells viability, CellTiter-Glo ATP luminescence, 24 h. Potency, µM (titrated, usually from 57.5 µM), for inactives: at the highest dose activity change, negative = viability loss, usual class: cytotoxic. 7% of 690 active. AID 1508641; note: potency is the fitted concentration of half-maximal effect; % is set by controls: 0 for no effect and ±100 for the full control effect
PMP22 txn conf = PMP22 transcription modulation, confirmatory. shares compounds with PMP22 txn. Potency, µM (series often up to 57.5 µM), without a hit: top-dose activity change, negative = inhibition, actives largely listed as inhibitors. 22% of 690 active. AID 1508646. S16 Schwann cells Pmp22-F2sN, dual luciferase, 24 h; active = clear falling dose curves in both reporters; inconclusive = both reporters move, but less clearly or upward; inactive = either reporter flat; the % is the FLuc reporter signal; note: potency is the fitted concentration of half-maximal effect
PMP22 HiBiT cnf = rat PMP22 protein level modulation, confirmatory; shares compounds with PMP22 txn; S16 Schwann cells Pmp22-HiBiT, luminescence, 48 h; Potency, µM (titrated, usually from 27.9 µM), without a hit: at the highest dose activity change, negative = inhibition, actives largely listed as inhibitors; 95 tested, under 10 active; AID 1508647
Target sequence (P25094 whole entry, looked up): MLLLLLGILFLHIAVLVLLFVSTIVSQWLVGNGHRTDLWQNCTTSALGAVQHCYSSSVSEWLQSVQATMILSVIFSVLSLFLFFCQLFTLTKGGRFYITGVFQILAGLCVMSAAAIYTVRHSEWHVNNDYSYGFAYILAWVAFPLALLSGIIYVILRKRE
* = called active by the depositor; i = inactive; ? = inconclusive; . = not tested or not shown. In the library only some 3% were active in any assay of this set; here they are far more common. Unless noted, calls come from the whole dose curve; as a rule, active = well fitted curve in the direction sought with a large enough effect; inconclusive = small, poorly fitted or top-dose-only effect, or another doubt; inactive = no such curve, though single readings can be large; an effect the other way counts as inactive or inconclusive.

SMILES	p53null 39C kill	pS6 MEF inh	S16 F2sN tox	PMP22 txn	p53null 32C tox	OvCa metastasis	NLuc sat counter	NLuc Km counter	FLuc counter	S16 viab conf	PMP22 txn conf	others
COc1ccc(Nc2ncc(C(=O)N3CCN(c4ccc(OC)cc4)CC3)c3ccccc23)cc1	5%	-9%	-8%	?	11%	i	.	.	.	.	.
Oc1ccccc1CNc1cnc2ccccc2c1	-13%	.	.	.	-4%	.	.	.	.	.	.
COc1ccc(-c2cc3nc(C)c(CCC(=O)N4CCN(c5ccccc5F)CC4)c(C)n3n2)c(OC)c1	-2%	1%	18%	?	-10%	9%	.	.	.	.	.
Cc1ccccc1Cn1nnc2c(=O)[nH]c(C3CCN(C(=O)c4ccc(F)cc4)CC3)nc21	18%	1%	-14%	10µM*	10%	10%	?	-11%	6%	-11%	-45%
CCCNC(=O)CSc1c2c(nc3ccc(Cl)cc13)CCCC2	57%	?	16%	?	28%	-13%	.	.	.	.	.
CC(C)(C)c1ccc(C(=O)Nc2ccc(C(=O)OCc3cc(=O)n4ccsc4n3)cc2)cc1	2µM*	13%	?	?	?	-9%	.	.	.	.	.
CCc1nn(CC(=O)Nc2ccc(NC(C)=O)cc2)c(=O)c2cc3sccc3n12	-15%	1%	-14%	-9%	6%	i	.	.	.	.	.
COC(=O)c1ccccc1NC(=O)CSc1c2c(nc3ccc(Cl)cc13)CCCC2	-7%	0%	17%	18µM*	22%	5%	-15%	4%	6%	?	?
CCOc1ccc(NC(=O)CSc2oc(-c3ccc(F)cc3)nc2S(=O)(=O)c2ccc(C)cc2)cc1	-23%	2.9µM*	2%	12µM*	-15%	i	-2%	0%	2%	?	15µM*	PMP22 HiBiT cnf=25%
CCN(CC)C(=O)c1sc2c(c1C)c(=O)n(-c1ccccc1)c(=O)n2Cc1cc(=O)n2ccccc2n1	-4%	1%	-1%	12µM*	-4%	5%	-4%	3%	0%	-5%	-27%
Cc1ccc(NS(=O)(=O)c2ccc3[nH]c4c(c3c2)CCCC4)cc1N(C)C	-16%	-17%	?	17µM*	17%	-20%	2%	-20%	1%	7%	?
O=C(O)C1=CO[C@@H](O[C@@H]2O[C@H](CO)[C@H](O)[C@H](O)[C@H]2O)[C@@H]2C(CO)=CC[C@H]12	.	.	.	.	.	-3%	.	.	.	.	.
Cc1ccccc1NC(=O)Cn1c(=O)n(Cc2ccc3c(c2)OCO3)c(=O)c2ccc(C(=O)NC3CCCCC3)cc21	-1%	4%	?	11µM*	11%	-1%	-3%	2%	7%	24µM*	15µM*
COc1cccc(CNC(=O)c2cc3c(=O)n(C)c4ccccc4c3n2C)c1	-26%	2%	14%	13µM*	-4%	-13%	-9%	-2%	5%	-14%	?
N#Cc1ccc(OC(=O)c2cc(-c3ccc4c(c3)OCCO4)on2)cc1	?	-1%	-3%	-25%	?	-25%	.	.	.	.	.
CCc1ccc(OCC(=O)Nc2ccc(Cl)c(-c3nc4cc(C)cc(C)c4o3)c2)cc1	28%	-10%	.	.	-10%	i	.	.	.	.	.
O=C(c1c2c(nc3ccccc13)C(=O)N(C1CCCCC1)C2)N1CCN(c2ccc(F)cc2)CC1	-20%	-5%	4%	10µM*	-2%	8%	-14%	7%	-8%	-6%	-36%
C[C@@H]1CC=CC=CC=CC=C[C@@H](O[C@@H]2O[C@H](C)[C@@H](O)[C@H](N)[C@H]2O)C[C@@H]2O[C@](O)(C[C@@H](O)C[C@@H]3O[C@@H]3C=CC(=O)O1)C[C@H](O)[C@@H]2C(=O)O	.	.	.	.	.	16%	.	.	.	.	.
COc1ccc(NC(=O)c2oc3ccccc3c2NC(=O)Cc2ccc(F)cc2)c(OC)c1	6%	?	2%	13µM*	-4%	9%	-4%	-2%	3%	?	?	PMP22 HiBiT cnf=29%
O=C(O)C[C@H](O)C[C@H](O)C=Cc1c(C2CC2)nc2ccccc2c1-c1ccc(F)cc1	.	.	.	.	.	-19%	.	.	.	.	.
C=CCNc1c(O)cc2c(O)c1C[C@@H](C)C[C@H](OC)[C@@H](O)[C@@H](C)C=C(C)[C@H](OC(N)=O)[C@@H](OC)C=CC=C(C)C(=O)N2	.	.	.	.	.	20%	.	.	.	.	.
CCc1cnn2c(NCc3ccc[n+]([O-])c3)cc(N3CCCC[C@@H]3CCO)nc12	.	.	.	.	.	-2%	.	.	.	.	.
CCOc1ccc(Nc2nc3c(S(=O)(=O)c4ccc(CC)cc4)nnn3c3ccc(Cl)cc23)cc1	-2%	1%	2%	7.9µM*	-4%	-4%	-15%	4%	-2%	-23%	?
CCNc1nc2c(c(=O)n(C)c(=O)n2C)n1Cc1ccc(F)cc1	7%	?	?	?	-2%	-1%	.	.	.	.	.

Screening data: PubChem BioAssay, National Center for Advancing Translational Sciences (NCATS)
